“And” between values parts separate entries of the source, which are not always exact repeats. Identical values can stand only once. Compounds without any hit were thinned out: in the full panel of roughly 83,000, 20% have a hit.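 96-well plates, one dose, 48 hours. Percent growth reported; active if below 10.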 The source made the active and inactive calls.
Assays:
Assay in all cases: NCI-60 one-dose screen, 48 h (100 = growth as untreated, 0 = no growth, -100 = all killed)
Details in all cases: 10 µM unless noted
[1] = test system: SK-MEL-2 melanoma
[2] = test system: EKVX NSCLC
[3] = test system: SN12C renal
[4] = test system: TK-10 renal
[5] = test system: CAKI-1 renal
[6] = test system: A498 renal
[7] = test system: HL-60(TB) leukemia
[8] = test system: UO-31 renal
[9] = test system: ACHN renal
[10] = test system: CCRF-CEM leukemia

Measured: growth

Cc1cc(N(CCCl)CCCl)ccc1/C=N\NC(=O)c1cccnc1
inactive: [1] 77.4% and 114% | [2] 97.9% and 95.8% | [3] 67.8% and 75.5% | [4] 89.2% and 103% | [5] 36.2% and 41.5% | [7] 60%
active: [6] -85.4% and -89.4%

CCOP(=O)(OCC)C(=O)N(CC)CC
inactive: [1] 103% | [3] 103% | [8] 104% | [9] 105% | [5] 103% | [6] 95.4% | [7] 91.8% | [10] 89.1%

CC[CH2][Sn]([Cl])([Cl])[CH2]CC.Oc1ccccc1C=NCCN=Cc1ccccc1O
17.6% (inactive) and -44.9% (active): [4]
7.92% (active) and 64.9% (inactive): [7]
active: [6] 7.69% and -34%
inactive: [1] 34.1% and 13.1% | [2] 85.2% and 75.2% | [3] 52.2% and 58.8% | [5] 50.4% and 33.6%

Cc1ccccc1-n1c(/C=C\c2ccccn2)nc2ccccc2c1=O
inactive: [1] 79.4% | [2] 82.8% | [3] 77.7% | [4] 49% | [5] 31.2% | [6] 62.1% | [7] 19.9% | [10] 29.9%

CC[C@H](C)[C@H](NC(=O)[C@H]1CCCCN1C)C(=O)N(C)[C@H](C(=O)NC12CC(C(=O)N[C@@H](Cc3ccccc3)C[C@H](C)C(=O)OC)(C1)C2)C(C)C
inactive: [1] 89.3% | [2] 102% | [3] 99% | [4] 98.4% | [9] 106% | [5] 95.9% | [7] 114% | [10] 103%

CN1CCC2(CC1)C(C#N)C(=O)NC(=O)C2C#N (centres undefined)
inactive: [1] 113% | [3] 105% | [8] 91.9% | [4] 125% | [9] 110% | [5] 92% | [6] 95.8% | [7] 107% | [10] 104%

COC(=O)C1=CO[C@@H](C)[C@@H]2CN3CCc4c([nH]c5cc(OC)ccc45)[C@@H]3C[C@H]12
inactive: [1] 100% | [2] 97.5% | [3] 87.8% | [4] 101% | [9] 94.8% | [5] 89.8% | [7] 87.1% | [10] 106%

c1ccc2c(c1)O[As](O[As]1Oc3ccccc3O1)O2
inactive: [3] 40.2% | [8] 32.2% | [4] 61.6% | [5] 16.5% | [6] 27.5%
active: [1] 5.79% | [7] -28.3%

O=NN(c1ccccc1)c1ccccc1
inactive: [1] 105% | [3] 98.1% | [8] 96% | [4] 103% | [9] 118% | [5] 102% | [6] 101% | [10] 98.9%

C/C(=C\c1ccn(-c2ccc(N)cc2F)n1)[C@@H]1C[C@@H]2O[C@]2(C)CCC[C@H](C)[C@H](O)[C@@H](C)C(=O)C(C)(C)[C@@H](O)CC(=O)O1
inactive: [1] 13.5% | [2] 46.7% | [3] 29.3% | [4] 48.3% | [9] 38.9% | [5] 41.4% | [10] 12.9%
active: [6] 0.324% | [7] 3.32%

CCCCOCCOP(=O)(OCCOCCCC)OCCOCCCC
inactive: [1] 114% | [2] 97.7% | [3] 98% | [4] 96.1% | [9] 102% | [5] 98% | [6] 89.1% | [7] 84.1% | [10] 110%

O=S(=O)(c1ccc(O)cc1)c1ccccc1O
inactive: [1] 104% | [2] 107% | [3] 101% | [9] 98.7% | [5] 96.2% | [6] 97% | [7] 106% | [10] 88.6%

O=[N+]([O-])c1cc(Br)c(O)c(Br)c1
inactive: [1] 108% | [3] 106% | [8] 87.5% | [4] 100% | [5] 108% | [6] 70.1% | [7] 119% | [10] 100%

NC(=O)c1c(Br)c(Br)c(Br)c(Br)c1C(=O)O (tested in a mixture with another compound)
inactive: [1] 101% and 113% | [2] 108% and 99.9% | [3] 87.8% and 93.3% | [4] 122% and 123% | [9] 92.7% and 101% | [5] 92.8% and 97.5% | [6] 113% | [7] 85% and 68.2% | [10] 35.5% and 79.4%

O=[N+]([O-])c1ccc(OCc2ccc(S(=O)(=O)F)c(Cl)c2)c(Cl)c1
inactive: [1] 88.7% | [2] 112% | [3] 97.7% | [9] 92.7% | [5] 102% | [6] 95.6% | [7] 88.9% | [10] 87.9%

CNC(=O)CCl
inactive: [1] 101% | [3] 96.9% | [8] 96.5% | [4] 99.9% | [9] 114% | [5] 94.9% | [7] 119% | [10] 94%

COc1ccc2c(c1)C1(C)CCN(C)CC(C1)C2O (centres undefined)
inactive: [1] 105% | [3] 99.3% | [8] 86.9% | [4] 95% | [9] 104% | [5] 119% | [6] 99.5% | [7] 89.1% | [10] 94.3%

C[N+]1(C)CCCC1c1cccnc1 (centres undefined)
inactive: [1] 112% | [3] 99.8% | [8] 99.7% | [4] 111% | [9] 114% | [5] 98.2% | [7] 117% | [10] 97.6%

Cc1nc2ccccc2c(=O)n1-c1ccccc1F
inactive: [1] 105% | [2] 89.3% | [3] 95% | [4] 98% | [9] 104% | [5] 96.4% | [6] 84.5% | [7] 89.3% | [10] 99.1%

O=[N+]([O-])c1ccc(P(=O)(O)O)cc1
inactive: [1] 103% | [3] 101% | [8] 81.5% | [4] 101% | [9] 98.8% | [5] 95.7% | [6] 125% | [7] 105% | [10] 97.1%

CCOC(=O)c1ccccc1C(=O)OCC
inactive: [1] 89.7% | [2] 80.3% | [3] 94.6% | [4] 98.2% | [9] 98.4% | [5] 77.2% | [6] 104% | [7] 141% | [10] 94.8%

COc1ccn(C)c(=O)c1C#N
inactive: [1] 72.9% | [2] 105% | [3] 105% | [4] 78.5% | [9] 102% | [5] 100% | [6] 86.2% | [7] 104% | [10] 120%

O=C(O)c1ccccc1N(CCO)CCCl
inactive: [1] 116% | [2] 118% | [3] 98.3% | [4] 117% | [9] 95% | [5] 112% | [6] 100% | [7] 53.8%
active: [10] -3.53%

CCCCCCCCCCCCCCCCCCn1cc[n+](C)c1
inactive: [10] 34% and 67.8%
active: [1] -61.3% and -51.7% | [3] -52.5% and -68.4% | [8] -61.4% and -66.1% | [4] -70.2% and -72.4% | [9] -12.4% and -43.5% | [5] -67.3% and -78.6% | [7] 3.76% and 2.22%

C[N+]12CCC34C5=CC(=O)C(=O)C=C5[N+]5(C)C(=O)CC6OCC=C(C1)C(CC32)C6C45 (centres undefined)
inactive: [1] 120% | [3] 105% | [8] 96.7% | [4] 116% | [9] 101% | [5] 116% | [6] 126% | [7] 84.2% | [10] 102%

C=C1C(=O)OC2CC3(C)OC3C3OC3C3=CC(OC3=O)C12 (centres undefined)
active: [5] 4.76% and 6.96% | [7] -17.4% and 3.33% | [10] -42.4% and -54.4%
inactive: [1] 100% | [2] 111% | [3] 100% and 97.4% | [6] 113% and 106%
16.7% (inactive) and -22.5% (active): [4]

CCOC(=O)C1C(C=C(C)C)C1(C)C (centres undefined)
inactive: [1] 121% | [2] 110% | [3] 104% | [4] 107% | [9] 100% | [5] 95.8% | [6] 105% | [7] 117% | [10] 82.6%

N#CC(N)c1ccccc1 (centres undefined)
inactive: [1] 122% | [3] 104% | [8] 86.3% | [4] 109% | [9] 105% | [5] 102% | [6] 81.2% | [7] 102% | [10] 107%

Source: PubChem BioAssay (NCI)
